# Pf growth 96h = Primary qHTS for delayed death inhibitors of the malarial parasite plastid, 96 hour incubation. Potency, µM (highest dose often 28.7 µM), for inactives: at the top dose activity change, negative = inhibition, actives largely listed as inhibitors. 320,000 compounds, 6.9% hits. P. falciparum luciferase reporter growth, 96 h; also: potency is read from the fitted curve at half-maximal effect; % is scaled to controls: 0 for no effect and ±100 for the full control effect
#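 Two-generation exposure (96 h) targets delayed-death phenotype. Reporter parasites carrying integrated firefly luciferase, in red cells at 2% hematocrit and 0.05% parasitemia final, kept at 37 C, 5% CO2; luminescence loss indicates inhibition.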
# HCMV inh = qHTS Assay for inhibitors of the human cytomegalovirus (HCMV). AID 1259415, 2018. HFF cells, HCMV-luciferase reporter, 72 h; stronger effect = lower value. 410,000 compounds, 4.5% hits. activity change, negative = inhibition, % at 57.5 µM; in the data active = activity change below about -60%; inconclusive = no clear call, values can overlap the other calls; inactive = above about -39%; also: % is scaled to controls: 0 for no effect and ±100 for the full control effect
#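 Cell-based, HFFs, 1000 cells/well, 16 h 37C; cpds in DMSO + HCMV-luc, MOI 1 PFU/cell; 72 h 37C; OneGlo luminescence after 5 min RT; norm. to buffer vs Salinomycin 10uM.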
# HCV inhibitor = qHTS Assay for Inhibitors of Hepatitis C Virus (HCV). 340,000 compounds, 3.4% hits. AID 651820, 2012. Huh7.5.1 HCVcc-Cre infection, luciferase reporter, 44 h. Potency, µM (top dose mostly 41.8 µM), for the others: top-dose activity change, negative = inhibition, usual class: inhibitors; also: potency is read from the fitted curve at half-maximal effect; % is scaled to controls: 0 for no effect and ±100 for the full control effect
#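 Reporter virus HCVcc-Cre (~0.5 moi) infects cells exposed to compound; seeding density 1,000 cells/well with 4 h settling beforehand. Luminescence, 15 sec read, taken 44 h post-infection following a 15 min RT substrate incubation.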
# CHX counter = Cycloheximide Counterscreen for Small Molecule Inhibitors of Shiga Toxin | cell reporter, cycloheximide protein synthesis inhibition counterscreen | max response, % | 300,000 compounds, 12% hits; in the data active = max response mostly above about 13%, no sharp cut-off; inactive = mostly below about 14%; also: read at 38.3 µM for the half of the compounds with a filed dose; 0% is about no effect
# Shiga toxin inh = A qHTS for Small Molecule Inhibitors of Shiga Toxin | Vero cells, Shiga toxin protein synthesis inhibition reporter | inhibition, % at 38.7 µM | 290,000 compounds, 9.2% hits | AID 2315, 2010; in the data active = inhibition mostly above about 28%, no sharp cut-off; inactive = mostly below about 43%; also: 0% is about no effect
# Pf growth 48h = Primary qHTS for delayed death inhibitors of the malarial parasite plastid, 48 hour incubation | P. falciparum luciferase growth in erythrocytes, 48 h | Potency, µM (top dose mostly 28.7 µM), inactives show at the highest dose activity change, negative = inhibition, hits mostly inhibitors | 310,000 compounds, 5.9% hits; also: potency is read from the fitted curve at half-maximal effect; % is scaled to controls: 0 for no effect and ±100 for the full control effect
#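 Luminescence readout; reporter = integrated firefly luciferase in P. falciparum. RBC culture at 2% hematocrit, 0.1% parasitemia final, 37 C/5% CO2; decreased signal taken as growth inhibition.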
# The depositor's hits bear a star; i = inactive; ? = inconclusive; / = not tested or not shown; ! = not active in a repeat; [ ] = remark or other dose. Rows were chosen to be rich in hits. Some 21% of all compounds tested hit in one or more screens of this group. Unless noted, calls follow the shape of the dose curve; as a rule, active = well fitted inhibition curve with a large enough effect; inconclusive = small, poorly fitted or top-dose-only effect, or another doubt; inactive = no such curve, though single readings can be large or run the other way.
SMILES,Pf growth 96h,HCMV inh,HCV inhibitor,CHX counter,Shiga toxin inh,Pf growth 48h
COc1ccc(NC(=O)NC2CCCCCCC2)cc1OC,?,85,6%,39*,48,34%
CCC(=O)Nc1ccc(NC(=S)NC(=O)/C=C/c2ccco2)cc1,310%,77,-7%,-3,/,-14%
COc1ccc(C2/C=C\CN(C(=O)c3ccccc3)C(Cc3ccccc3)C(=O)N2Cc2ccc(F)cc2)cc1 (stereo unspecified),/,/,/,25,-4,/
CC(=O)c1cnc2c(-c3ccccc3)c(-c3ccccc3)nn2c1C,?,8,-5%,-2,-6,-11%
CCOc1ccccc1NC(=O)CN1C=NS(=O)(=O)c2ccccc21,/,2,/,/,/,/
CCCC(=O)Nc1ccc(C(=O)/C=C/c2ccc(SC)cc2)cc1,?,5,11µM*,22,28,?
COc1ccc(Cl)cc1S(=O)(=O)N1CCCC(C(=O)NCc2ccccc2)C1 (stereo unspecified),-12%,11,-16%,0,-1,-16%
COc1ccccc1OCC(=O)N/N=C1\CCc2ccccc21,/,51,-11%,38*,92*,69%
c1cnc(Oc2ccc3oc4ccccc4c3c2)nc1,108%,55,17%,44*,56*,80%
COc1ccc(/C=C/C(=O)NC(=S)Nc2ccc(N3CCN(C(C)=O)CC3)cc2)cc1,?,-32,6%,-8,-3,-3%
CCCc1nnc(SCC(=O)N2CCCC2)n1CC1CCCO1 (stereo unspecified),21%,-8,5%,-1,-12,10%
O=C(CCS(=O)(=O)c1ccc(F)cc1)Nc1nccs1,/,-34,/,/,/,/
CCOC(=O)c1c(-c2ccccc2)nc2cc(C)ccn12,79%,-27,-3%,54*,76*,28%
Cc1cc(C(=O)Nc2cc(C)n(Cc3ccc(Cl)cc3)n2)no1,?,-14,-7%,15,32,0.93µM*
O=C(COc1ccccc1)NCc1ccccc1,55%,?,15%,7,15,/
Cc1ccccc1OCC(O)Cn1c(SC(C)C)nc2c1c(=O)[nH]c(=O)n2C (stereo unspecified),10µM*,6,-26%,-2,3,?
Cc1nn(C)cc1S(=O)(=O)NCc1ccc2c(c1)OCO2,?,-26,13%,4,-5,15%
CCOc1ccc(C2C(C(=O)Nc3ccc(C)cc3C)=C(C)Nc3c(C(=O)Nc4ccc(C)cc4)cnn32)cc1OC (stereo unspecified),/,-12,/,/,/,/
CCCSc1ccc([C@@H]2[C@@H]3C(=O)N(CC)C(=O)[C@@H]3[C@]3(C(=O)OC)CCCCN23)cc1,/,-17,-12%,/,/,/
CCCNC(=O)CN(C)S(=O)(=O)c1c(C)cc(C)cc1C,10µM*,-2,-5%,-2,-1,7.4µM*
COc1cccc2cc(C(=O)Nc3ccccc3C)/c(=N/O)oc12,130%,73,9%,28*,89*,6%
Cc1ccc2nsnc2c1S(=O)(=O)N1CCN(Cc2ccc3c(c2)OCO3)CC1,/,-29,22µM*!,0,-8,-9%
Oc1ccc(/C(Cc2ccc3ccccc3n2)=N\Nc2ccccc2)c(O)c1,?,58,?,34*,69*,?
COc1ccc(/C=N/Nc2nc3ccccc3[nH]2)cc1OC,?,77,-12%,32*,73*,0.47µM*
CC(/C=C/c1ccccc1)=N/NC(=O)c1cnccn1,12%,-1,-2%,27*,32*,45%
SMILES,Pf growth 96h,HCMV inh,HCV inhibitor,CHX counter,Shiga toxin inh,Pf growth 48h
COc1cc(Nc2cc3[nH]c(-c4ccccc4)cc3cn2)cc(C(F)(F)F)c1,/,-11,/,/,/,/
O=C1CSC(=S)N1c1ccc(F)c(Cl)c1,12µM*,?,6%,1,4,?
O=C(NCCc1ccccc1)c1oc2ccccc2c1COc1ccccc1,13µM*,25,?,26*,39*,?
CCOc1cc(C(=S)N2CCOCC2)ccc1OC(=O)c1cccc(C)c1,-57%,58,11µM*,1,-5,-18%
COc1ccc(C)cc1NC(=S)NC(C)c1ccc(OC)c(OC)c1 (stereo unspecified),-1%,?,11µM*,-1,-7,?
O=C(O)CC1SC(=O)N(CC(=O)c2ccccc2)C1=O (stereo unspecified),-80%,-11,24%,-2,-7,-2%
Cc1cc(C)nc(Nc2ccc(F)cc2)n1,25%,-30,10%,10,64,?
N/C(=N\OC(=O)N1CCOCC1)c1ccc(Cl)cc1,?,-31,2%,55*,53*,9.3µM*
CCOc1ccc(NC(C)=O)cc1,39%,-9,14%,2,-1,16%
COc1ccccc1S(=O)(=O)Cc1ccc(C(=O)N2CCN(c3ccccc3)CC2)o1,7%,-27,-14%,-1,-11,?
O=C(C1CCC1)N1CCc2cc(S(=O)(=O)N3CCN(c4ccccc4)CC3)ccc21,/,-38,/,/,/,/
Cc1oc(-c2ccc(Cl)cc2)nc1CN1CCCC(C(=O)NCCCN2CCOCC2)C1 (stereo unspecified),97%,?,6.3µM*,-3,-3,?
COc1ccccc1OCC(=O)OCC(=O)NCCN1C(=O)CSC1=O,16%,-4,21%,-4,-5,52%

# Screening data (PubChem)
